Test results: PubChem BioAssay AID485275 (NMMLSC, 2010)
The whole screen tested about 330,000 compounds, of which about 1,400 (0.42%) were called active.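 The calls were made as follows: active = plate passing quality check with inhibition over a set limit, or well fluorescence over plate mean plus 4 SD; inactive = the rest.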 This excerpt belongs to a sample that is enriched for actives.

Assay: antifungal drug efflux pump blockers, triplex strains – S. cerevisiae, Nile Red, multiplex, primary screen (AID 485275);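 also: Nile Red retained in pooled yeast measured as flow cytometry median fluorescence; 0% = buffer negative control and 100% = Enniatin B positive control; higher means more Nile Red kept so more efflux inhibition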
Conditions: S. cerevisiae Candida pump triplex, at 10 µM, stronger effect = higher value

SMILES | inhibition
CCCN1CNC(=S)N(CCc2ccccc2)C1 | -0.07% (inactive)
Cc1cccc(C)c1NC(=O)C(Cl)C(=O)c1ccccc1 (configuration not stated) | 0.07% (inactive)
Cc1cc(C(=O)NNC(=O)c2cccc(S(=O)(=O)N3CCOCC3)c2)c2ccccc2n1 | 0% (inactive)
CC(=O)C1(C)N(O)C(C)(C)C(c2cccs2)=[N+]1[O-] (configuration not stated) | -0.09% (inactive)
CCCn1c2ccccc2c2cnn(CC(=O)NCCCN3CCCCC3CC)c(=O)c21 (configuration not stated) | 0.02% (inactive)
CCCCN1C(=O)/C(=C2/Sc3ccc(Cl)cc3N2CC)SC1=S | -0.02% (inactive)
C[C@@H]1NC(=O)c2cc([N+](=O)[O-])cc(F)c2NCCC[C@@H](C(N)=O)NC(=O)[C@H](CC(N)=O)NC1=O | -0.03% (inactive)
CCCn1c(O)c(CN2CCCC(C)C2)c(C)c(C#N)c1=O (configuration not stated) | -0.15% (inactive)
CC(C)c1ccc2oc(=O)cc(CN3CCN(Cc4ccccc4)CC3)c2c1 | -0.11% (inactive)
Cc1nn(C)cc1C(=O)Nc1ccccc1Br | 6.48% (active)
O=C(NCc1ccncc1)C(=O)NCC1OCCN1S(=O)(=O)c1ccc(Br)cc1 (configuration not stated) | 0.06% (inactive)
CCCc1ccc(OCC(O)CN2CCN(C(=O)OCC)CC2)cc1 (configuration not stated) | 0.15% (inactive)
CCOc1ccc(NC(=O)c2cccc3c2C(=O)N(CC2CCCO2)C3)cc1 (configuration not stated) | 0.06% (inactive)
CC(=O)N1CCN(CC(C)(C)NS(=O)(=O)c2ccc(C)cc2)CC1 | 0.16% (inactive)
CC(C)Cn1c(N)c(C(=O)COC(=O)C2CCCN2C(=O)c2cccs2)c(=O)n(C)c1=O (configuration not stated) | 0.07% (inactive)
CCN(C(=O)CSc1nnc(-c2ccc(OC(F)F)cc2)n1N)C1CCS(=O)(=O)C1 (configuration not stated) | 0.02% (inactive)
O=C(CCCN1C(=O)CSc2ncccc21)N1CCN(c2cccc(C(F)(F)F)c2)CC1 | 0.01% (inactive)
Cc1ccc2[nH]c3c(=O)n(CC(=O)NCCc4ccc(Cl)cc4)ncc3c2c1 | 0.66% (active)
Nc1nc(O)c(CC(=O)O)s1 | 0.36% (inactive)
CCC1(CC)NC(=O)N(CC(=O)OCC(=O)NC(=O)c2ccccc2)C1=O | 0.07% (inactive)
CCn1c(SCC(=O)N/N=C/c2ccccc2OCC(=O)O)nnc1-c1ccc(C(C)(C)C)cc1 | 0.05% (inactive)
O=C(c1cc(-c2ccco2)nc2ccccc12)N(Cc1nnc(-c2ccc(Cl)cc2)o1)C1CC1 | 0.11% (inactive)
Cc1ccc(CN2CCN(Cc3cccc(C)n3)CC2CCO)cc1 (configuration not stated) | -0.07% (inactive)

SMILES | inhibition
COc1ccc(OCC(=O)NNC(=O)C2CCC2)cc1 | 0.28% (inactive)
CN(c1ccccc1)c1ccc(/C=c2\s/c(=C(/C#N)C(=O)C(C)(C)C)n(Cc3ccco3)c2=O)cc1 | 7.32% (active)
Cc1cc(C(=O)Nc2ccc(C)c(S(=O)(=O)N3CCOCC3)c2)c2ccccc2n1 | 1.11% (active)
CSCCC(NC(=O)COc1ccccc1)C(=O)OCCOc1ccc(Br)cc1 (configuration not stated) | 0.49% (active)
CCCCN(C(=O)C(CCSC)N1C(=O)c2ccccc2C1=O)c1c(N)n(CCC)c(=O)[nH]c1=O (configuration not stated) | -0.17% (inactive)
O=C1CCN(CCc2ccccc2)CCN1CCOc1ccccc1 | -0.09% (inactive)
c1cnc(Nc2nc(-c3ccc4ccccc4c3)cs2)nc1 | 0.79% (active)
COCCOC1CCN(C(=O)c2ccc(OC)c(OC3CCN(C(C)C)CC3)c2)CC1 | -0.1% (inactive)
Cc1cc(/C=N/NC(=O)CC2(C)OCCO2)c(C)n1-c1ccc(Cl)c(Cl)c1 | 1.6% (active)
Nc1nnc(C2CCCC2)s1 | 0.48% (inactive)
Cc1ccc(C)c(NC(=O)C(OC(=O)c2ccc(C)s2)c2ccccc2)c1 (configuration not stated) | -0.08% (inactive)
CC1CCc2c(sc3c2C2=NS(=O)(=O)CCN2C=N3)C1 (configuration not stated) | 0.15% (inactive)
O=C(CN1C(=O)C2C3CCC(C3)C2C1=O)Oc1ccc2ccccc2c1 (configuration not stated) | 5.45% (active)
Cc1nn(C)cc1C(=O)c1ccccc1 | -0.06% (inactive)
O=C1CC2(CCN(C(=O)COc3ccc(F)cc3)CC2)Oc2ccccc21 | -0.44% (inactive)
O=C(c1ccc(Cl)nc1)N1CCN(S(=O)(=O)c2ccc3c(c2)OCCO3)CC1 | -0.06% (inactive)
O=C(CNC(=O)c1ccccc1)NCC(=O)OCc1ccc(Cl)cc1 | 0.03% (inactive)
CC1CCc2c(sc(NC(=O)c3ccc(Cn4cc(Br)cn4)o3)c2C(N)=O)C1 (configuration not stated) | 0.29% (active)
CSc1cccc(NC(=O)C2CCCN2S(=O)(=O)c2ccc3c(c2)CCC(=O)N3)c1 (configuration not stated) | 0.16% (inactive)
CCN(CC(=O)Nc1cccc(S(N)(=O)=O)c1)Cc1nc2ccccc2c(=O)[nH]1 | -0.01% (inactive)
CSCC(NS(=O)(=O)c1ccc(C)cc1)C(=O)O (configuration not stated) | -0.01% (inactive)
CC1CC(C)CN(CCCNC(=O)Cn2ncc3c([nH]c4ccccc43)c2=O)C1 (configuration not stated) | 0.29% (inactive)
Cc1ccc(NC(=O)CSc2nnc(COc3ccccc3C)o2)cc1 | -0.17% (inactive)

SMILES | inhibition
O=C(COC(=O)c1ccc(N2CCCC2=O)cc1)c1ccc(OC(F)F)cc1 | 0.24% (inactive)
CC(C)N(c1ccccc1)c1ncnc(NCCC(=O)O)c1[N+](=O)[O-] | 0.29% (inactive)
CSCCC(NC(=O)COc1ccccc1)C(=O)OCC(=O)c1cc2ccccc2o1 (configuration not stated) | -0.18% (inactive)
CC(=O)c1ccc(N2CCN(C(=O)C3CCN(S(=O)(=O)c4ccc5c(c4)CC(C)N5C(=O)C4CC4)CC3)CC2)cc1 (configuration not stated) | 40.5% (active)
[2H]C(CCOS(N)(=O)=O)c1ccccc1 (configuration not stated) | -0.09% (inactive)
Cc1csc(NC(=O)c2ccc(-c3ccc(Cl)cc3Cl)o2)n1 | 16.6% (active)
C=CCC[C@H](Cc1ccc(F)cc1)C(=O)OC[C@H](C)NC(=O)[C@H](CC=C)CC(=O)N(CCO)Cc1ccccc1 | -0.16% (inactive)
CC(/C=C/c1ccccc1)=N\NC(=O)C1CC1(C)c1ccccc1 (configuration not stated) | 2.26% (active)
O=c1c2ccccc2oc2nc(C3CCCCC3)n(Cc3ccco3)c(=O)c12 | -0.05% (inactive)
Cc1ccccc1OCC(=O)Nc1nc(C)c(C(=O)N(C)C)s1 | -0.09% (inactive)
CN=C(c1ccccc1)c1c(C)cccc1C | 23.6% (active)
COc1ccccc1/C=N/N1CCN(Cc2ccccc2Cl)CC1 | -0.11% (inactive)
COc1ccccc1N=C1SC(C)CN1C(=O)C1CCC1 (configuration not stated) | 0.03% (inactive)
CC(C)n1c(COc2ccccc2)nc2ccccc21 | 0.39% (inactive)
CC1(C)Cc2c(cnn2-c2cccc(F)c2)C(NC(=O)c2cc[n+]([O-])cc2)C1 (configuration not stated) | 0.12% (inactive)
COc1ccc(C2/C(=C(/O)c3ccc4c(c3)CC(C)O4)C(=O)C(=O)N2Cc2ccncc2)cc1 (configuration not stated) | 0.59% (inactive)
Fc1ccccc1C(c1nnnn1Cc1ccc2c(c1)OCO2)N1CCN(Cc2ccccc2)CC1 (configuration not stated) | -0.02% (inactive)
CC(/C=C/c1ccco1)=N/NC(=O)C1COc2ccccc2O1 (configuration not stated) | 0.12% (inactive)
O=C(NCC1CCCO1)c1ccccc1-c1nc(-c2ccccc2Cl)no1 (configuration not stated) | -0.05% (inactive)
COc1cc(OC)cc(-c2sc3ccc(OC)cc3c2-c2ccc3cc[nH]c3c2)c1 | -0.09% (inactive)
Cc1cccc(NC(=O)C2CCCN2S(=O)(=O)c2ccc(F)cc2)c1C (configuration not stated) | -0.01% (inactive)
COc1ccccc1CNC(=O)C1CCN(S(=O)(=O)c2ccc3c(c2)CC(C)N3C(=O)C2CC2)CC1 (configuration not stated) | 0.09% (inactive)
O=C(OCc1ccc(Br)cc1)c1cccc(-c2nnc(-c3ccccc3)o2)c1 | 0.06% (inactive)

SMILES | inhibition
Cc1ccc(C(=O)O)cc1N1C(=O)CCCC1=O | -0.14% (inactive)
O=C1NC(=O)C2C1C(c1ccc([N+](=O)[O-])cc1)=NN2Cc1ccccc1 (configuration not stated) | 1.09% (active)
Clc1cccc(-c2nc3nc4ccccc4nc3n2Cc2ccco2)c1 | -0.17% (inactive)
Cn1nc(C(C)(C)C)c(NC(=O)c2sccc2Cl)c1C(C)(C)C | 0.22% (inactive)
O=C(CN(c1cccc(Cl)c1)S(=O)(=O)c1ccccc1)NN=C1CCCC1 | 0.07% (inactive)
CC(=C/c1ccccc1)/C=N/NC(=O)c1cc(C)oc1C | 0.06% (inactive)
C/C(=C\c1ccco1)CN1CCC(N2CCC(C(=O)N3CCOCC3)CC2)CC1 | -0.13% (inactive)
Cc1ccc(C)c(NC(=O)c2ccc(OC(=O)c3ccco3)cc2)c1 | 0.04% (inactive)
Cc1cccc(NC(=O)COc2ccccc2C)n1 | 1.07% (active)
O=C(/C=C/c1c(Cl)cccc1Cl)NCc1ccccc1 | 24.9% (active)
O=C(NC(=S)Nc1ccc2oc(=O)ccc2c1)c1ccc(-c2cccc(Cl)c2Cl)o1 | 0.12% (inactive)
O=C(N/N=C/C=C/c1ccccc1)C1CC1(c1ccccc1)c1ccccc1 (configuration not stated) | -0.21% (inactive)
O=C(NCCCCc1ccccc1)C1CC(c2ccc([N+](=O)[O-])cc2)=NO1 (configuration not stated) | 0.02% (inactive)
Cc1csc(NC(=O)c2ccc(C)s2)n1 | 0.06% (inactive)
COc1ccc(CCNC(=O)C(=O)NCC2OCCN2S(=O)(=O)c2ccc(F)cc2)cc1OC (configuration not stated) | 0.07% (inactive)
Fc1ccccc1/C=N/n1c(-c2cccnc2)n[nH]c1=S | -0.01% (inactive)
Cc1cc(C)cc(NC(=O)C(OC(=O)c2ccc(O)cc2)c2ccccc2)c1 (configuration not stated) | 0.91% (active)
COc1ccc(C(=O)NC(=S)Nc2ccccc2N2CCN(S(C)(=O)=O)CC2)cc1OC | 0.06% (inactive)
NNC(=O)CSc1nnc(-c2ccccc2)n1-c1ccccc1 | 0.17% (inactive)
CCOc1ccc(C2/C(=C(/O)c3ccc4c(c3)CC(C)O4)C(=O)C(=O)N2CCCn2ccnc2)cc1 (configuration not stated) | 4.24% (active)
O=C(CCCCCn1c(=O)[nH]c2ccccc2c1=O)NCCc1c[nH]c2ccccc12 | 0.52% (active)
CN1CCN(S(=O)(=O)c2ccc(NC(=O)C3CCCO3)cc2)CC1 (configuration not stated) | -0.16% (inactive)
Cc1ccc(Cn2c(C)nc3c(c2=O)c2nc4ccccc4nc2n3Cc2ccco2)cc1 | 0.94% (active)
